# Compound activity (PubChem BioAssay)
# The list is not random: actives were taken first. Their share in the collection is about 3.1%.
# Calb FLC = affects C. albicans growth with fluconazole. growth inhibition, % (test concentration not listed). C. albicans CaCi-2 (fluconazole-resistant clinical isolate) + fluconazole, Alamar Blue growth, 48 h. 0.57% of 300,000 active;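 active means growth inhibition above about 58% in most replicates, limit read from the data, passing the limit was not always enough; inconclusive means exactly half the replicates above a set limit; inactive means most replicates below a set limit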;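 further: all wells also contain fluconazole at 8 µg/ml as a sub-toxic cotreatment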
# FAS-TE inh = FAS thioesterase (human) inhibition. P49327. recombinant FAS-TE, OMFH fluorogenic substrate, fluorescence endpoint. inhibition, % at 15 µM. 0.67% of 360,000 active. AID 602261;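 active means compounds whose normalised, plate-corrected inhibition of enzyme fluorescence in the single-dose primary screen is 50% or more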
# ATG4B inh = inhibitors of human ATG4B cysteine protease. Q9Y4P1. ATG4B cleavage of LC3-PLA2, NBD-HPC fluorescence, 1 h. inhibition, % at 8.33 µM. 0.51% of 340,000 active; in the data active means inhibition above about 40%
# NadD inh = NadD (S. aureus) enzyme inhibition | purified NadD enzyme, colorimetric absorbance read-out | inhibition, % at 20 µM | 0.78% of 360,000 active | AID 602399; in the data active means inhibition above about 26%
# SUMO Mot1 rescue = blocks SUMOylation pathway, rescuing yeast Mot1-301 growth. S. cerevisiae Mot1-301 growth rescue, ATP luminescence, 38.5C; percent above DMSO median, 100 means doubled. growth rescue, % at 18.8 µM. 1% of 320,000 active;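 active means every valid replicate shows activation above 250% relative to neutral control wells; inactive means the rest, any valid replicate at or below 250%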
# NadD conf = NadD (S. aureus) inhibition, single concentration confirmation | shares compounds with NadD inh | purified S. aureus NadD, colorimetric enzyme assay | inhibition, % at 20 µM | 13% of 2,000 active | AID 624309; in the data active means inhibition mostly above about 42%, no sharp cut-off; inactive means mostly below about 42%
# Hits are given with their value; 0 = inactive; ? = inconclusive; - = no result shown.
SMILES,Calb FLC,FAS-TE inh,ATG4B inh,NadD inh,SUMO Mot1 rescue,NadD conf
COc1cccc(C(=O)COC(=O)c2cccs2)c1,0,0,0,0,0,-
CCc1ccc(N(CC(=O)NCc2ccco2)C(=O)CCC(=O)Nc2ccccn2)cc1,0,0,0,23.9,0,0
Cc1cccc(Nc2nc(OCC#N)nc(N(C)C)n2)c1,0,0,0,0,0,-
NC(=O)c1ccccc1N/C=C/C(=O)c1ccc(Cl)cc1,0,0,0,0,0,-
Nc1[nH]c(C(=O)c2ccccc2)c(-c2ccc(Cl)cc2Cl)c1C(=O)c1ccc(Cl)c(Cl)c1,-,0,-,35.5,-,0
Cc1ccc(-c2cc(-c3ccccc3Cl)c(C#N)c(N)n2)o1,0,0,0,68.4,0,57.2
O=C(NCCN1CCCCC1)c1cc(Cl)ccc1Cl,0,0,0,0,0,-
COc1ccc(N2C(=O)C3ON(C4SC(=S)N(C)C4(C)C)C(c4ccc([N+](=O)[O-])cc4)C3C2=O)cc1 (stereo not given),0,0,0,0,0,-
CCN1/C(=C/C=C/C=C/C=C/c2sc3ccccc3[n+]2CC)Sc2ccccc21,0,0,0,39.7,0,79.0
Cc1ccc(-c2n[nH]c(=S)n2/N=C/C=C/c2ccccc2[N+](=O)[O-])cc1,0,0,0,34.9,0,0
Cc1ccc(-c2cc(C(F)F)n3ncc(C(=O)Nc4ccc(S(=O)(=O)Nc5ccccc5C)cc4)c3n2)cc1,0,0,0,36.2,0,0
CSc1ccccc1NC(=O)CSc1nnnn1-c1ccccc1SC,0,0,0,0,0,-
CC(=O)c1ccc(N2C(=NC(=O)CCC3CCCC3)SC3CS(=O)(=O)CC32)cc1 (stereo not given),0,0,0,0,0,-
CCc1nc2c(OCc3ccc(Cl)cc3Cl)cccn2c1N(C)C(=O)C1CC1,-,0,-,0,-,-
O=[N+]([O-])c1ccc2[nH]cc(S(=O)(=O)N3CCN(c4cccc(Cl)c4)CC3)c2c1,0,0,0,31.5,0,0
Cc1ccc2[nH]c(=O)c(CN(CCc3ccccc3)C(c3nnnn3Cc3ccco3)C(C)C)cc2c1 (stereo not given),0,0,0,53.9,0,56.5
CC(Sc1n[nH]c(-c2cccs2)n1)C(=O)N1CCCC1 (stereo not given),-,0,0,0,0,-
O=C(Nc1ccc(Cl)cc1)Nc1ccc(N2CCCC2)c(S(=O)(=O)Nc2ccccc2Cl)c1,0,0,0,33.0,0,0
O=C1Nc2ccccc2N=C(c2ccc3c(c2)OCO3)C1N(C(=O)c1ccnc2ccccc12)c1ccccc1 (stereo not given),-,0,-,0,-,-
CC(C)(C)c1ccc(C(=O)Nc2nonc2-c2nc3ccccc3[nH]2)cc1,0,0,0,55.1,0,0
COC(=O)c1ccc(/C=C/C(=O)OCC(=O)Nc2sccc2C(N)=O)cc1,-,0,0,0,0,-
Cc1sc2nc(CSc3ccccc3)nc(N3CCN(C)CC3)c2c1C,0,0,0,0,0,-
CC1CCCC2(C1)NC(=S)N(c1ccccc1)N2 (stereo not given),?,0,0,0,0,-
Cc1ccc(Oc2ccc3c(c2)C(=O)N(c2ccc(S(=O)(=O)Nc4nccs4)cc2)C3=O)cc1,0,0,0,44.4,0,0
CCOC(=O)c1c(-c2ccccc2Cl)csc1NC(=O)CSc1nc(C)cc(=O)[nH]1,0,0,0,27.6,0,55.3
SMILES,Calb FLC,FAS-TE inh,ATG4B inh,NadD inh,SUMO Mot1 rescue,NadD conf
COc1cc2c(cc1NC(=O)c1cc(-c3ccncc3)nc3ccccc13)oc1ccccc12,0,0,0,47.6,0,0
COc1ccc(C(=O)NNC(=S)NC(=O)c2cc(-c3ccccc3)nc3ccccc23)cc1,0,0,0,49.1,0,67.7
O=C(CSc1nc(-c2ccco2)cc(C(F)(F)F)n1)NCCCN1CCOCC1,0,0,0,0,0,-
O=C(Nc1nnc(N2CCCCCC2)s1)c1cc(-c2ccc(Br)cc2)on1,0,0,0,0,0,-
O=C(Nc1nccs1)c1cccc(N2C(=O)c3cccc4c([N+](=O)[O-])ccc(c34)C2=O)c1,0,0,0,37.5,0,0
Cc1ccccc1-n1c(C)nnc1SCC(=O)N1CCc2ccccc2C1,0,0,0,0,0,-
COC(=O)[C@H](CC(C)C)N1Cc2cc(OC)cc(OC)c2-c2ccccc2S1(=O)=O,-,0,0,36.6,-,48.5
COc1ccc(-c2cc(C(=O)NNC(=S)NC(=O)c3c(-c4ccccc4)noc3C)[nH]n2)cc1,81.3,0,0,42.5,0,52.5
